The list is not random: actives were taken first. Their share in the collection is about 19%.
DT40 TDP1 CPT: DT40-hTDP1 cell growth loss with CPT | chicken DT40 Tdp1-/-;hTDP1 cells + 20 nM CPT, ATP luminescence, 48 h | Potency, µM (doses to about 46.2 µM), for inactives: at the top dose activity change, negative = growth inhibition, usual class: inhibitors | 12% of 420,000 active; also: potency is read from the fitted curve at half-maximal effect; nearly all actives have a fitted effect of over 55% in size
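Chicken DT40 Tdp1-/- cells stably complemented with human TDP1 were seeded at 400 cells/well in medium containing 20 nM camptothecin, exposed to pin-transferred compounds, and grown at 37 °C for at least 48 hr. Viability was read as ATP luminescence.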
IL1B secr inh: inhibitors of inflammasome signaling (IL-1 beta secretion). THP-1 LPS/ATP IL-1B secretion, AlphaLISA, 16 h; stronger effect = lower value. activity change, % at 57.5 µM. 4.7% of 360,000 active; in the data active = activity change below about -50%; inconclusive = mostly about -30% to -49%
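THP-1 cells pretreated 1 hr with compounds (up to 57.5 uM final), then stimulated with LPS (250 ng/mL final) plus ATP (1.25 mM final); secreted IL-1B measured by AlphaLISA after 16 hr, decreased signal indicating inhibition.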
DT40 TDP1 no CPT: qHTS for Inhibitors of human tyrosyl-DNA phosphodiesterase 1 (TDP1): qHTS in cells in absence of CPT. DT40 Tdp1-/- hTDP1 cells, no CPT, ATP luminescence, 48 h. Potency, µM (titrated, usually from 46.2 µM), without a hit: at the top dose activity change, negative = growth inhibition, actives largely listed as inhibitors. 15% of 420,000 active. AID 686978, 2013; also: potency is read from the fitted curve at half-maximal effect; nearly all actives have a fitted effect of over 55% in size
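Cells were dispensed at 400 per well, compounds added by pin tool, plates incubated ≥48 hr at 37 °C, then CellTiter-Glo added for 30 min at room temperature before luminescence reading. Line: DT40 Tdp1-/- complemented with hTDP1; camptothecin omitted.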
HT1080NT lethal: kills 2HG-producing HT-1080-NT fibrosarcoma cells; Potency, µM (titrated, usually from 46.1 µM), for the others: at the highest dose activity, negative = less viability, hits mostly cytotoxic; HT-1080-NT fibrosarcoma viability, CellTiter-Glo ATP luminescence, 48 h; AID 686970; 1.6% of 360,000 active;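 also: NT is the 2HG producing partner of a matched IDH1 knockdown line; potency is read from the fitted curve at half-maximal effect; 0% = DMSO-treated cells and -100% = media-only wells without cells; nearly all actives have a fitted effect of over 55% in size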
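750 cells/well, RPMI + 5% FBS; 2 h settle, compound pin-transfer, 48 h at 37 degrees C. CellTiter-Glo 10 min RT, luminescence. Normalized to DMSO and media-only wells.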
ELG1 repair inh: blocks ELG1-dependent DNA repair in HEK293T cells; HEK293T ELG1-luciferase reporter, luminescence, 16 h; DNA damage induced by 5-fluorouridine; Potency, µM (highest dose often 46.1 µM), inactives show top-dose activity change, negative = inhibition, actives largely listed as inhibitors; 2.3% of 330,000 active; also: potency is read from the fitted curve at half-maximal effect; nearly all actives have a fitted effect of over 55% in size
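Step one: seed 2,000 cells per well. Step two: pin-transfer compound or DMSO alongside 5-fluorouridine. Step three: incubate 16 hr, 37 °C, 5% CO2. Step four: add ONE-Glo, wait 30 min, read luminescence.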
HT1080 IDH1KD tx: kills HT-1080 cells with IDH1 knockdown | Potency, µM (series often up to 46.1 µM), for the others: top-dose activity, negative = toxicity, most hits filed as cytotoxic | AID 686971 | HT-1080 IDH1 knockdown viability, ATP luminescence, 48 h | 2% of 360,000 active;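 also: potency is read from the fitted curve at half-maximal effect; 0% = DMSO wells and -100% = cell-free medium wells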
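Cytotoxicity counter-line: IDH1KD HT-1080, 48 h, CellTiter-Glo. Curves classed by r2, magnitude and activity.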
Numbers without * were called inactive; i = inactive; ? = inconclusive; . = no result given; [ ] = remark or other dose. Unless noted, calls follow the shape of the dose curve; as a rule, active = well fitted curve in the direction sought with a large enough effect; inconclusive = small, poorly fitted or top-dose-only effect, or another doubt; inactive = no such curve, though single readings can be large; an effect the other way counts as inactive or inconclusive. Unless noted, % is scaled to controls: 0 for no effect and ±100 for the full control effect.

SMILES	DT40 TDP1 CPT	IL1B secr inh	DT40 TDP1 no CPT	HT1080NT lethal	ELG1 repair inh	HT1080 IDH1KD tx
Cn1c(=O)n(C)c2cc([N+](=O)[O-])c(N3CCN(S(C)(=O)=O)CC3)cc21	27%	-4	-24%	0%	-5%	2%
O=C(CSc1ccccn1)Nc1nonc1[N+](=O)[O-]	3.7µM*	-99*	4.1µM*	21µM*	?	?
O=C(NCCc1cccnc1)c1cc(COc2ccc(F)cc2Cl)on1	?	-21	?	?	-9%	15µM*
COc1ccccc1NS(=O)(=O)c1cc(NC(=O)c2ccccc2C)ccc1N1CCOCC1	?	-20	?	1%	.	-11%
CC12CCC(=O)N1C(C(=O)Nc1ccc(S(=O)(=O)N3CCCCC3)cc1)CS2 (stereo unspecified)	-13%	0	-4%	2%	5%	1%
O=C(c1c(F)cccc1F)N1CCN(c2ccccc2F)CC1	-21%	-9	-17%	-3%	0%	-18%
CNC(=O)c1ccc2nc(Cc3ccccc3)oc2c1	-15%	.	-16%	.	.	.
COc1ccccc1C(NC(C)=O)c1cc(Cl)c2cccnc2c1O (stereo unspecified)	1.6µM*	112	2.3µM*	-8%	?	-10%
COc1ccc(CC(=O)Nc2cccc(S(=O)(=O)N3CCCCCC3)c2)cc1OC	6.5µM*	-4	7.3µM*	-16%	-20%	-21%
Cc1[nH][nH]c(=O)c1C(c1ccc(Cl)cc1)c1c(C)[nH][nH]c1=O	20%	-7	4%	20%	-7%	13%
CCOC(=O)c1c(C)oc2nc(C)nc(NCCc3ccc(OC)c(OC)c3)c12	21µM*	.	18µM*	.	.	.
CC(C)c1ccc(-c2noc(SCC(=O)N3CCCCC3)n2)cc1	?	.	12µM*	.	.	.
CCCCn1c(CCNC(=O)c2ccc(F)cc2)nc2ccccc21	-22%	.	?	.	.	.
O=C(NC1CCCCC1)c1cccc2c(-c3ccc(F)c(F)c3)coc12	?	-19	?	22%	.	-17%
Cn1c(-c2ccc3c(c2)OCO3)cnc1NCc1ccccc1	21µM*	-10	?	?	17%	?
CCOC(=O)C1=C(COC(=O)CNS(=O)(=O)c2ccc(NC(C)=O)cc2)NC(=O)NC1C (stereo unspecified)	-23%	-12	-3%	2%	.	-6%
CCCNC(=O)c1ccc2nc(-c3ccccc3)c(-c3ccccc3)nc2c1	?	?	23µM*	8%	?	5%
CCC(c1nc2ccccc2[nH]1)n1c(=O)c(-c2ccco2)nc2ccccc21 (stereo unspecified)	21µM*	-66*	18µM*	6%	.	-1%
Cc1cc(C)c2c(=O)cc(C(=O)Nc3ccccc3C(F)(F)F)oc2c1	0%	.	-18%	.	.	.
CC1CCc2cc(F)ccc2N1C(=O)c1ccc2c(c1)OCO2 (stereo unspecified)	?	-1	15µM*	-19%	?	-9%
CCC(Cn1nnc2ccccc2c1=O)NC(=O)Nc1ccccc1Cl (stereo unspecified)	-17%	.	?	.	.	.
CCCCNC(=O)C1(C)CCCCN1C(=O)c1c(Cl)cccc1Cl (stereo unspecified)	?	21	13µM*	?	.	6%
CCCCNc1cc(NC(C)=O)cc2cc(OC)c(OC)cc12	18µM*	52	?	-21%	?	-21%
CCOC(=O)[C@]12CCC=C1N(Cc1ccccc1)C(=O)[C@H](CC(=O)NCCCCc1ccccc1)C2	?	?	21µM*	?	.	?
COc1cc(C2CC(=O)Oc3ccc(C(C)(C)C)cc32)cc(OC)c1OC (stereo unspecified)	-21%	65	-7%	17%	?	8%
SMILES	DT40 TDP1 CPT	IL1B secr inh	DT40 TDP1 no CPT	HT1080NT lethal	ELG1 repair inh	HT1080 IDH1KD tx
C=CCOc1ccc(CNc2ccc(NC(=O)CC(C)C)cc2)cc1OC	-29%	-2	?	9%	?	12%
CCC(C(=O)NCc1ccccn1)n1c2ccccc2c2nc(=O)cc(C)n21 (stereo unspecified)	?	24	2%	3%	5%	3%
O=C(O)C1CC(O)CN1c1nc(Cl)ccc1[N+](=O)[O-] (stereo unspecified)	2%	-3	-8%	18%	8%	7%
C=CCn1c(SCC(=O)c2ccc(O)c(O)c2)nnc1-c1ccc(C)cc1	16µM*	7	?	-9%	-4%	-9%
CC1CCCCC1NCC(=O)Nc1ccccc1-c1ccccc1 (stereo unspecified)	?	-2	18µM*	-4%	-20%	-7%
COc1ccc(C(=O)c2cc(C(C)=O)c(Nc3ccccc3)s2)cc1	?	?	26µM*	?	?	?
CCOc1ccc(NS(=O)(=O)c2ccc(Cl)c(N=Nc3c(O)[nH]c(=S)[nH]c3=O)c2)cc1Br	-10%	10	?	1%	.	4%
CC1CN(CCOc2ccccc2-c2ccccc2)CC(C)O1 (stereo unspecified)	?	0	?	4%	-12%	-4%
CCOc1ccc(NC(=O)C2CCN(S(=O)(=O)c3cccs3)CC2)cc1	-16%	-58*	?	-29%	0%	-1%
COc1ccc(NS(=O)(=O)c2ccc(NC(=S)NC(=O)/C=C/c3ccccc3)cc2)nn1	12µM*	-61*	16µM*	4%	-2%	0%
O=S1(=O)CCN(C2CCCC2)CC1	-5%	14	-16%	10%	.	7%
COc1ccccc1CNC(=O)Cn1c(=O)oc2cc(S(=O)(=O)N3CCC(C)CC3)ccc21	5.2µM*	.	2.9µM*	.	.	.
Oc1cccc(/C=N/n2c(C3CCCCC3)n[nH]c2=S)c1	7%	9	-22%	-11%	1%	-14%
COCCn1c(SCC(=O)Nc2ccc(S(=O)(=O)N(C)C)cc2)nc2ccccc21	-17%	0	-27%	-10%	15µM*	-10%
COCCN1C(=O)N[C@H](c2cccc(C(F)(F)F)c2)C(C(=O)OC)=C1C	.	.	.	.	10%	.
